Laboratory results taken from PubChem BioAssay.
Values joined by “and” are separate entries in the source; they are usually repeats but may differ in a detail not shown here. Equal entries are not always repeated.

assay: viability loss with induced miR-34 in A549 – imaging, A549 dox-inducible miR-34, nuclei and caspase counts, primary screen (AID 1347080); conditions: A549 miR-34 inducible, Hoechst nuclei count, 48 h; measured here: relative caspase fold change +Dox/-Dox; note: test concentration not given here

**Q.** With `CC(C)=CCC/C(C)=C/CC/C(C)=C/CC[C@]1(C)CCc2cc(O)c(C)c(C)c2O1` as the compound, how does the fold change read?
**A.** 0.749

**Q.** For `N#Cc1cc2c(OCC(O)CN3CCN(C(c4ccccc4)c4ccccc4)CC3)cccc2[nH]1` (stereo not drawn), which fold change is on record?
**A.** 1.38

**Q.** Which fold change does the source give for `CCCCC[C@H](O)/C=C/[C@H]1[C@H](O)CC(=O)[C@@H]1C/C=C\CCCC(=O)NCCO` here?
**A.** 1.44

**Q.** With `CCNC1=N[C@@H]2[C@@H](O)[C@H](O)[C@@H](CO)O[C@@H]2S1` as the compound, how does the fold change read?
**A.** 1.7

**Q.** Which fold change does the source give for `CCCCC[C@H](O)/C=C/[C@H]1[C@H](O)CC(=O)[C@H]1C/C=C\CCCC(=O)O` here?
**A.** 1.41

**Q.** With `CO[C@H]1CC(O[C@@H]2/C(C)=C/C[C@@H]3C[C@@H](C[C@]4(C=C[C@H](C)[C@@H](C5CCCCC5)O4)O3)OC(=O)[C@@H]3C=C(C)[C@@H](O)[C@H]4OC/C(=C\C=C\[C@@H]2C)[C@]43O)O[C@@H](C)C1O[C@H]1C[C@H](OC)[C@@H](O)[C@H](C)O1` (stereo partly drawn) as the compound, how does the fold change read?
**A.** 1.24

**Q.** Which fold change does the source give for `O=C(O)CCC/C=C\C[C@H]1C(=O)C=C[C@@H]1/C=C/[C@@H](O)COc1ccccc1` here?
**A.** 1.28

**Q.** For `CCCCC[C@H](O)/C=C/[C@H]1C(=O)C[C@H](O)[C@@H]1CCCCCCC(=O)O`, which fold change is on record?
**A.** 0.486

**Q.** Which fold change does the source give for `CCCCCCCCCC(=O)CC(=O)N[C@H]1CCOC1=O` here?
**A.** 0.275

**Q.** With `CN(C)CCCCCCOc1ccc(-n2ccnc2)cc1` as the compound, how does the fold change read?
**A.** 0.915 and 0.806

**Q.** For `CCCCC/C=C\C/C=C\CCCCCCCC(=O)OC[C@H](O)CO`, which fold change is on record?
**A.** 0.477

**Q.** For `CCCCCC/C=C\CCCC(=O)CC(=O)N[C@H]1CCOC1=O`, which fold change is on record?
**A.** 1.36

**Q.** With `CCCCC[C@H](O)CC[C@@H]1[C@@H](C/C=C\CCCC(=O)O)[C@@H](O)C[C@H]1O` as the compound, how does the fold change read?
**A.** 1.41
